In the library only some 5.1% were active in any assay of this set; here they are far more common.
S1P3 antagonist = blocks the human S1P3 receptor. AID 485. 170,000 compounds, 0.27% hits. inhibition, % at 4.98 µM. CHO S1P3 NFAT-BLA reporter, FRET fluorescence, antagonist mode. Q99500;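 active means inhibition above the plate cutoff, the mean inhibition of test wells on that plate plus 3 SD, cut at about 28% in these data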;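 further: cells challenged with S1P at its EC80 of 0.8 µM; blue over green emission ratio from cleaved BLA substrate after 4 h stimulation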
ROMK primary = modulates human ROMK potassium channel activity; P48048; Tet-inducible ROMK, thallium flux fluorescence; actives lie on both sides; B-score at 10 µM; 130,000 compounds, 2% hits; AID 1918;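 active means signal ratio slope over the read window, or its plate-corrected B-score, at least 3 SD from the plate mean, either direction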;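 further: B-score of the F/F0 ratio slope over 7 to 12 s after thallium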
RAM network inh = inhibitors of the yeast RAM network | inhibition, % at 50 µM | S. cerevisiae dse1pr::URA3 reporter, 5-FOA growth OD615, 2 d; analog-sensitive cbk1-as2 kinase mutant strain | 190,000 compounds, 1.8% hits;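 active means inhibition above a set limit, 3 SD over mean compound inhibition, cut at about 8.4% in these data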;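 further: inhibition rescues growth on 5-FOA so higher OD means more RAM inhibition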
KCC2 mod = KCC2 (human) Cl- transport modulation. KCC2 cells, thallium flux FluoZin-2 fluorescence. Q9H2X9. AID 1456. 190,000 compounds, 2.2% hits. B-score of Tl+ flux slope (higher = more flux/activation; lower = inhibition) at 10 µM;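 active means thallium flux slope and its plate-corrected score both differing from the plate sample mean at a set confidence after two filtering rounds, in either direction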;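 further: slope of fluorescence scaled to starting intensity during 10 to 20 s after thallium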
Target sequence (Q9H2X9 whole entry, looked up): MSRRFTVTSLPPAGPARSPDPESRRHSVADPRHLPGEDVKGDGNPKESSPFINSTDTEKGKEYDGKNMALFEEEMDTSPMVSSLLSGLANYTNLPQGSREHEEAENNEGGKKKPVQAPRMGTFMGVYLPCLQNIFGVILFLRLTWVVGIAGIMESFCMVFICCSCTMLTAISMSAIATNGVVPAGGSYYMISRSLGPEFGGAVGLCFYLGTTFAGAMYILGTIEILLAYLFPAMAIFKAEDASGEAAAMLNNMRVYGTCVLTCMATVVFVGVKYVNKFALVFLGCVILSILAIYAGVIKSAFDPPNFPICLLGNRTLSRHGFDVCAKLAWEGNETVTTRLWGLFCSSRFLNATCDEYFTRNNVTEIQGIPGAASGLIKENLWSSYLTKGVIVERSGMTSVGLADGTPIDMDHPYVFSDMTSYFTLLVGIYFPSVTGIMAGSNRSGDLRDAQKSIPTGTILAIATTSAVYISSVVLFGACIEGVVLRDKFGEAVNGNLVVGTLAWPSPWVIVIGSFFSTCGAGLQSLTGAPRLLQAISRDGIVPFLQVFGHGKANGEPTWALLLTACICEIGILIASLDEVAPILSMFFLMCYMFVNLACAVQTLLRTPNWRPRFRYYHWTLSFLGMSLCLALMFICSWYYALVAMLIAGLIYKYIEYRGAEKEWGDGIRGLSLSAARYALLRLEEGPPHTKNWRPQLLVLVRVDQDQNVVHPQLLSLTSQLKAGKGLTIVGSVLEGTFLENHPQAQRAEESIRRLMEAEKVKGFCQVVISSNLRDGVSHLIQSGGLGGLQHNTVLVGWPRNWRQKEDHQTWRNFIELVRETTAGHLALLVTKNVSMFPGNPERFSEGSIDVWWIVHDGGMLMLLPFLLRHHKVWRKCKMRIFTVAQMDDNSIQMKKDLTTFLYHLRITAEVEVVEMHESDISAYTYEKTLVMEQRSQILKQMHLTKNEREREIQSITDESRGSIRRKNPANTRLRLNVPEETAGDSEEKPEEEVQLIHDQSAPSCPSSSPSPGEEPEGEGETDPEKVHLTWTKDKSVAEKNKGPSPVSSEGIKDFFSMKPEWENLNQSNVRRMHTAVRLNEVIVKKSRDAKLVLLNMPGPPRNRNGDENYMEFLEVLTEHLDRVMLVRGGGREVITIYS
S1P4 ag = agonists of human S1P4 receptor; O95977; S1P4-expressing cell line, agonist reporter assay; activation, % at 4.98 µM; 220,000 compounds, 0.35% hits; AID 1509; in the data active means activation above about 11%
S1P4 antagonist = blocks the human S1P4 receptor; S1P4-expressing cells, antagonist mode, reporter read-out; inhibition, % at 4.98 µM; O95977; 220,000 compounds, 0.26% hits; AID 1510; in the data active means inhibition above about 29%
KCC2 secondary = KCC2 (human) modulation, secondary assay | shares compounds with KCC2 mod | HEK293-KCC2, thallium flux, FluoZin2 fluorescence; active compounds read high | normalised thallium flux (F/F0 slope) at 10 µM | 3,700 compounds, 15% hits;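 active means thallium flux slope above the same plate's solvent-only control mean plus 3 SD; inconclusive means the two replicate wells disagree; inactive means no significant difference from solvent-only control wells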
KCC2 bumet counter = bumetanide-insensitive thallium flux in KCC2 cells with ouabain, counter-screen | shares compounds with KCC2 mod | HEK293-KCC2 + bumetanide/ouabain, thallium flux FluoZin2; active compounds read high | normalized thallium flux at 10 µM | 3,700 compounds, 49% hits | AID 1714;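 active means thallium entry rate above the same plate's blocked-transporter control wells by more than 3 SD; inconclusive means the two repeat wells disagree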;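 further: raw slope of fluorescence over initial fluorescence between 10 and 20 s after thallium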
KCC2 sec2 = KCC2 (human) modulation, second secondary assay. shares compounds with KCC2 mod. HEK293-KCC2, thallium flux FluoZin2 fluorescence; actives lie on both sides; F/F0 rise rate, 10–20 s post-thallium. normalized thallium flux at 10 µM. 3,700 compounds, 23% hits. AID 1715;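 active means thallium flux slope more than 3 SD above or below the plate's solvent-only control mean, mostly below; inconclusive means the two repeat wells disagreed; inactive means no significant shift from solvent-only controls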
HEK293 Tl flux = acts in parental HEK cells, KCC2 counter-screen | 3,700 compounds, 46% hits | AID 1716 | HEK293 parental cells, thallium flux FluoZin2, ouabain; baseline-ratio fluorescence slope, 10–20 s after thallium | thallium flux rate (normalised fluorescence) at 10 µM | shares compounds with KCC2 mod;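 active means thallium flux rate significantly above the same plate's solvent-only control wells, beyond their mean plus 3 SD; inconclusive means the two replicate wells gave conflicting results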
KCC2 ouabain = modulates human KCC2 on retest with ouabain. shares compounds with KCC2 mod. HEK293-KCC2, thallium flux FluoZin2 fluorescence; bidirectional: low = inhibitor, high = activator. raw Tl+ flux slope (below DMSO = inhibition, above = activation) at 10 µM. 3,700 compounds, 48% hits. AID 1717;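 active means thallium flux slope beyond 3 SD from same-plate DMSO control mean in most replicates, usually higher, sometimes lower; inconclusive means repeat tests gave conflicting results; inactive means no significant difference from controls in most replicates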;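 further: slope of initial-normalized fluorescence between seconds 10 and 20 after thallium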
HEK293 Tl flux2 = counter-screen for KCC2 modulators: effect in parental HEK293 cells | 3,700 compounds, 33% hits | shares compounds with KCC2 mod | AID 1718 | thallium flux slope at 10 µM | thallium flux FluoZin-2 fluorescence slope;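 active means thallium flux slope above the same plate's solvent-control mean plus 3 SD in both duplicate wells; inconclusive means duplicate wells that disagreed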;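 further: run without ouabain in cells lacking the KCC2 cotransporter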
A number is an active result; . = inactive; ? = inconclusive; / = not tested or not shown.

SMILES	S1P3 antagonist	ROMK primary	RAM network inh	KCC2 mod	S1P4 ag	S1P4 antagonist	KCC2 secondary	KCC2 bumet counter	KCC2 sec2	HEK293 Tl flux	KCC2 ouabain	HEK293 Tl flux2
COc1cccc(-n2c(=O)c3cc(OC)c(OC)cc3n(CC(=O)Nc3cc(C)[nH]n3)c2=O)c1	.	.	.	.	.	.	/	/	/	/	/	/
O=c1ccc(Cc2ccccn2)n[nH]1	/	.	.	2.42	.	.	.	.	.	.	.	.
Cc1ccc2[nH]c(=O)c(CN(CCc3ccccc3)Cc3nnnn3CC3CCCO3)cc2c1 (stereo unspecified)	.	.	.	-4.3	.	.	?	.	?	.	.	.
COc1ccc(/C=C2\C(=O)NC(=S)N2C(=O)c2ccc(C)cc2)cc1	.	.	.	7.53	.	.	.	0.0208	0.0387	0.0189	0.0283	0.0212
O=C(CSc1ncn[nH]1)Nc1ccc(OCc2ccccc2)cc1	.	.	.	.	.	.	/	/	/	/	/	/
Cc1cccc(-n2c(-c3csc(C)c3C)n[nH]c2=S)c1	.	/	.	.	.	.	/	/	/	/	/	/
COc1ccc(CNn2c(-c3cccc(C)c3)nc3ccccc3c2=O)cc1OC	/	.	.	/	.	.	.	.	.	.	.	.
Cc1ccc(C(=O)OCC(=O)c2c[nH]c3ccccc23)cc1	.	.	.	.	.	.	/	/	/	/	/	/
COc1ccccc1C(=O)Nc1c2c(nn1-c1cccc(C)c1C)CS(=O)C2 (stereo unspecified)	.	/	.	6.74	.	.	.	.	.	?	.	.
CCn1nc(C(=O)OCC(=O)c2ccc(F)cc2)c2ccccc2c1=O	.	.	.	-5.36	.	.	.	.	.	?	?	.
O=C(Nc1ccccc1)Nc1cccc(Cl)c1Cl	.	.	.	.	.	.	/	/	/	/	/	/
CC1(C)CC(=O)C/C(=N\NC(=O)CCc2ccc(S(=O)(=O)N3CCOCC3)cc2)C1	.	.	.	.	.	.	/	/	/	/	/	/
COc1ccc(CCNC(=O)C(=O)NN=C2CCCCCCC2)cc1OC	.	/	/	.	.	.	/	/	/	/	/	/
O=C(Nc1nc(=O)n(C(=O)c2cccc(C(F)(F)F)c2)s1)c1ccccc1	.	/	/	-4.3	.	.	.	.	0.024	.	0.016	.
CC(=O)Nc1ccc(Oc2cc(NC(C)=O)cc([N+](=O)[O-])c2)cc1	.	.	.	.	.	.	/	/	/	/	/	/
C/C(=N\NC(=O)c1c(Br)c(C)nn1C)c1cccc(NC(=O)C2CCC2)c1	/	/	.	-5.2	.	.	.	.	.	.	.	.
COc1ccccc1C(=O)NC(=S)Nc1cc(C(=O)O)ccc1C	.	/	.	.	.	.	/	/	/	/	/	/
Cc1ccc(OCC(=O)NC(=S)Nc2ccc(Br)cn2)cc1	.	/	/	31.4	.	.	0.0131	0.0318	.	0.0582	0.0374	0.0217
Cc1ccc(OCC(=O)NC(=S)Nc2ccc3c4c(cccc24)CC3)cc1	.	.	.	13.3	.	.	.	0.0141	.	0.0117	?	.
COc1ccccc1CNC(=O)CSCc1cnn(-c2ccccc2)c1-n1cccc1	/	/	.	.	.	.	/	/	/	/	/	/
O=C(CN1CCN(S(=O)(=O)c2ccc(Cl)cc2)CC1)Nc1ccc2c(c1)CCC2	.	.	.	.	.	.	.	.	.	.	.	.
O=c1c2cc(Br)ccc2nc(-c2ccc([N+](=O)[O-])cc2)n1O	.	.	.	72	.	.	0.05	0.11	0.058	0.053	0.069	0.027
COc1cc(-c2nc(CN3CCN(c4ncccn4)CC3)c(C)o2)ccc1F	.	.	.	-3	.	.	.	.	.	?	.	?
Cc1ccc2c(c1)N(CCC(=O)NCc1cccs1)C(=O)C(C)O2 (stereo unspecified)	/	.	.	/	.	.	/	/	/	/	/	/
CCN(CC)/C(Sc1ccccc1)=C(\C(Cl)=C(Cl)Cl)[N+](=O)[O-]	.	/	.	-4.9	.	.	.	?	?	0.0064	?	.
SMILES	S1P3 antagonist	ROMK primary	RAM network inh	KCC2 mod	S1P4 ag	S1P4 antagonist	KCC2 secondary	KCC2 bumet counter	KCC2 sec2	HEK293 Tl flux	KCC2 ouabain	HEK293 Tl flux2
Cc1cccc2c(=O)cc(C)n(CC(N)=O)c12	.	.	/	.	.	.	/	/	/	/	/	/
CCc1nnc(NC(=O)c2ccc3ccccc3n2)s1	.	.	.	6.4	.	.	?	0.027	.	0.013	?	0.011
NC(=S)Nc1ncc(C(F)(F)F)cc1Cl	.	.	.	15.8	.	.	.	0.0586	0.0473	0.0357	0.047	0.0386
Cc1ccc(C(=O)CC2(O)C(=O)N(C)c3ccc(Br)cc32)c(C)c1 (stereo unspecified)	.	/	.	-3.63	.	.	.	?	.	0.00897	.	.
CCOC(=O)C(=O)Nc1ccccc1C(=O)NCc1ccccc1	.	.	.	.	.	.	/	/	/	/	/	/
O=c1c2c(-c3cccs3)csc2[nH]c(=S)n1-c1ccccc1	/	/	.	.	.	.	/	/	/	/	/	/
CCOC(=O)c1cnc(SC)nc1Sc1ccccc1	/	.	.	/	.	.	.	.	.	.	.	.
Cc1ccc(Nc2cc(-n3cccn3)ncn2)c(C)c1	/	.	.	.	.	.	/	/	/	/	/	/
Cc1c(Cl)cccc1NC(=S)NNc1ncc(C(F)(F)F)cc1Cl	/	.	.	5.5	.	.	.	0.0488	?	0.0178	0.0384	0.0206
CC(=O)c1ccc(NC(=S)NC(=O)c2c(Cl)c(C)nn2C)cc1	.	.	.	15	.	.	0.015	0.066	.	0.031	0.037	0.015
CC(=O)OCC(CCn1cnc2cnc(N)nc21)COC(C)=O	.	/	/	.	.	.	/	/	/	/	/	/
CCC(NC(=O)c1ccc(C#CC2(O)CCCCC2)cc1)C(=O)O (stereo unspecified)	.	.	.	.	.	.	/	/	/	/	/	/
COc1ccc(CCNC(=O)c2cccnc2SC)cc1	.	.	.	.	.	.	/	/	/	/	/	/
CCCCCC1(C)NC(=S)N(c2ccccc2)N1 (stereo unspecified)	.	.	.	.	.	.	/	/	/	/	/	/
Cc1cc(C)n(/N=C/c2ccc(C(C)C)cc2)c(=O)c1C#N	.	.	.	.	.	.	/	/	/	/	/	/
